In PubChem BioAssay (EPA / NIEHS) one finds outcome and AC50 data, which are given here for four compounds.

A word on the AC50: it is the concentration giving half of the maximal activity seen.

Test [1] in a line: ATG_CMV_CIS: Attagene CIS-FACTORIAL HepG2 Assay for human CMV (Internal Marker) (AID 2282928).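 Also: endpoint acts as a background internal control marker rather than a target.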 To be noted: HepG2 CMV promoter reporter, transcription factor profiling; actives raise or lower the signal. An outline of the steps: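 Endogenous transcription factor activity read in HepG2 via transfected cis-promoter reporter units. After 24 h dosing, reporter mRNA measured by RT-PCR/capillary electrophoresis; gain or loss of signal fit relative to DMSO.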

Test [2] is described as follows: ATG_DR4_LXR_CIS: Attagene CIS-FACTORIAL HepG2 Assay for human Liver X Receptor (LXR), DR4 submotif (AID 2282929). Particulars: HepG2 Attagene DR4 cis-reporter, mRNA transcription; actives raise or lower the signal. An outline of the steps: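 Total RNA from 24 h-treated, MRTU-transfected HepG2 cells underwent reverse transcription, PCR, fluorescent primer extension and restriction digestion before capillary electrophoresis. Both increases and decreases in reporter signal were fitted against DMSO.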

Test [3] is described as follows: ATG_AP_2_CIS: Attagene CIS-FACTORIAL HepG2 Assay for human Activator Protein 2 (AP-2) (AID 2282932). To be noted: HepG2 AP-2 cis-reporter, Attagene transcription factor profiling; actives raise or lower the signal. An outline of the steps: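 HepG2 cells transiently transfected with cis-element reporter units and exposed for 24 h. Reporter mRNA measured by RT-PCR, FAM labelling, HpaI digestion and capillary electrophoresis. Changes in either direction fitted relative to DMSO.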

Test [4] concerns the target Transcription factor E2F1 (Homo sapiens) (UniProt Q01094). The experiment in a line: ATG_E2F_CIS: Attagene CIS-FACTORIAL HepG2 Assay for human E2F Transcription Factor 1 (AID 2282935). Particulars: HepG2 Attagene cis-reporter, E2F reporter RNA transcripts; actives raise or lower the signal. An outline of the steps: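 Endogenous E2F1 activity read through cis-promoter reporter units transfected into HepG2. After 24 h compound treatment, reporter mRNA measured by RT-PCR, HpaI digestion and capillary electrophoresis. Bidirectional fit versus DMSO.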

A short description of test [5]: ATG_M_61_CIS: Attagene CIS-FACTORIAL HepG2 Assay for M61 Transcription Factor (Internal Marker) (AID 2282937). Particulars: HepG2 Attagene CIS-FACTORIAL M61 internal marker reporter; actives raise or lower the signal. An outline of the steps:
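Transfect HepG2 with MRTUs; dose 24 h; isolate RNA; reverse-transcribe with DNase I treatment; PCR-amplify, FAM-label and cut with HpaI for 2 h at 37 C; resolve by CE. Bidirectional fitting against DMSO.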

The nature of test [6]: ATG_EGR_CIS: Attagene CIS-FACTORIAL HepG2 Assay for human Early Growth Response 1 (EGR1) (AID 2282938). Particulars: HepG2 Attagene CIS-FACTORIAL EGR reporter mRNA; actives raise or lower the signal. An outline of the steps:
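After a 24 h treatment of transiently transfected HepG2 cells, total RNA was reverse-transcribed and reporter sequences PCR-amplified, labelled and run on capillary electrophoresis. Reporters sit under cis-regulatory promoters sensing endogenous factors.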

Test [7] is described as follows: ATG_Ets_CIS: Attagene CIS-FACTORIAL HepG2 Assay for human Erythroblast Transformation Specific (ETS) (AID 2282941). Particulars: HepG2 ETS cis-reporter transcription, actives raise or lower the signal. An outline of the steps: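 Steps: transfect HepG2 with multiple reporter units; treat compound 24 h; isolate RNA, DNase-treat, reverse-transcribe; PCR-amplify, label with 6-FAM, digest with HpaI; separate by capillary electrophoresis. Activity fitted both directions versus DMSO.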

For test [8], the target named is Hepatocyte nuclear factor 3-beta (Homo sapiens) (UniProt Q9Y261). Put plainly: ATG_FoxA2_CIS: Attagene CIS-FACTORIAL HepG2 Assay for human Forkhead box A2 (FOXA2) (AID 2282942). To be noted: HepG2 cis-reporter transcription factor activity, 24 h; actives raise or lower the signal. An outline of the steps: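 24 h dosing of HepG2 bearing cis-reporter constructs; mRNA readout by RT-PCR/CE fluorescence; bidirectional fit, DMSO baseline.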

Test [9] in a line: ATG_FoxO_CIS: Attagene CIS-FACTORIAL HepG2 Assay for human Forkhead box O (FoxO) (AID 2282943). Particulars: HepG2 Attagene cis-reporter, FoxO element, mRNA; actives raise or lower the signal. An outline of the steps:
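Read-out: fluorescence of 6-FAM-labelled reporter cDNA fragments resolved by capillary electrophoresis. Transiently transfected HepG2 cells were dosed for 24 h; activity fitted in both directions relative to DMSO controls.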

Test [10] can be described thus: ATG_GATA_CIS: Attagene CIS-FACTORIAL HepG2 Assay for human GATA Binding Protein (AID 2282944). To be noted: HepG2 GATA cis-element reporter, Attagene multiplex mRNA; actives raise or lower the signal. An outline of the steps:
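DMSO serves as negative control and baseline for bidirectional fitting of reporter mRNA changes. HepG2 cells bearing transiently transfected cis-promoter reporters were exposed 24 h; transcripts detected via RT-PCR and capillary electrophoresis.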

A short description of test [11]: ATG_ISRE_CIS: Attagene CIS-FACTORIAL HepG2 Assay for human Interferon Regulatory Factor 1 (IRF1) binding to an Interferon-Stimulated Response Element (ISRE) (AID 2282948). To be noted: HepG2 ISRE cis-reporter (Attagene), mRNA transcription readout; actives raise or lower the signal. An outline of the steps: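 Transfected HepG2 (multiple reporter transcription units, cis elements) dosed 24 h. RNA → oligo(dT) RT → PCR → 6-FAM primer extension → HpaI → CE. DMSO = negative control/baseline.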

Test [12] is described as follows: ATG_M_32_CIS: Attagene CIS-FACTORIAL HepG2 Assay for M32 Transcription Factor (Internal Marker) (AID 2282949).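 Also: background control marker of the multiplexed CIS panel rather than a real target.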 Particulars: HepG2 Attagene cis-factorial M32 reporter, mRNA; actives raise or lower the signal. An outline of the steps: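 Fluorescent capillary electrophoresis peaks of HpaI-digested, FAM-labelled RT-PCR reporter products give the signal. Source: transiently transfected human liver HepG2 cells, 24 h after chemical dosing; bidirectional fitting against DMSO.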

A short description of test [13]: ATG_MRE_CIS: Attagene CIS-FACTORIAL HepG2 Assay for human Metal Responsive Element (MRE) (AID 2282954). Particulars: HepG2 MRE cis-reporter transcription, Attagene multiplex; actives raise or lower the signal. An outline of the steps: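 HepG2 cells transiently transfected with cis-element-driven reporter units; mRNA measured 24 h after dosing. Reporter transcripts quantified by RT-PCR, FAM labelling, HpaI digestion and capillary electrophoresis; bidirectional fit versus DMSO.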

Test [14] has as its target Paired box protein Pax-6 (Homo sapiens) (UniProt P26367). The experiment in a line: ATG_Pax6_CIS: Attagene CIS-FACTORIAL HepG2 Assay for human Paired Box 6 (PAX6) (AID 2282956). Particulars: HepG2 CIS-FACTORIAL PAX6 reporter transcription, RNA readout; actives raise or lower the signal. An outline of the steps:
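Transient MRTU transfection of HepG2 → compound exposure 24 h → TriZol RNA, oligo(dT) RT → PCR, 6-FAM primer extension, HpaI cut → capillary electrophoresis; activity fitted both directions against DMSO.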

Test [15] is described as follows: ATG_PXRE_CIS: Attagene CIS-FACTORIAL HepG2 Assay for human Pregnane X Receptor Element (PXRE) (AID 2282957). Particulars: HepG2 Attagene CIS-FACTORIAL PXRE reporter, mRNA; actives raise or lower the signal. An outline of the steps:
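Transiently transfected HepG2 cells were dosed and incubated for 24 h. RNA was then isolated, DNase-treated, reverse-transcribed and reporter sequences amplified. Labeled, HpaI-digested fragments were quantified by capillary electrophoresis against DMSO.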

A short description of test [16]: ATG_Sox_CIS: Attagene CIS-FACTORIAL HepG2 Assay for human SRY-box transcription factor (SOX) (AID 2282960). To be noted: HepG2 Attagene cis-factorial SOX reporter, mRNA; actives raise or lower the signal. An outline of the steps: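 HepG2, cis reporter units, 24 h exposure. Reporter mRNA: RT-PCR → FAM labelling → HpaI → CE fluorescence. Bidirectional fit vs DMSO.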

Test [17] is described as follows: ATG_SREBP_CIS: Attagene CIS-FACTORIAL HepG2 Assay for human Sterol Regulatory Element Binding (SREBP) (AID 2282962). Particulars: HepG2 Attagene cis-factorial SREBP reporter, mRNA; actives raise or lower the signal. An outline of the steps: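 Transfected HepG2 (cis-regulated reporter library, endogenous TFs) → compound 24 h → total RNA → oligo(dT) RT → reporter-specific PCR → FAM primer extension, HpaI cut → CE fluorescence. Fit bidirectional vs DMSO.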

Test [18] is described as follows: ATG_TCF_b_cat_CIS: Attagene CIS-FACTORIAL HepG2 Assay for human T-Cell-Factor with beta-catenin (TCF/b-cat) (AID 2282965). To be noted: HepG2 TCF/beta-catenin cis-reporter transcription, actives raise or lower the signal. An outline of the steps: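 HepG2, transient MRTU transfection, cis-element-driven reporters (endogenous TFs). 24 h compound exposure. Readout: reporter mRNA by RT-PCR + 6-FAM primer extension, HpaI digest, capillary electrophoresis. Gain/loss fit vs DMSO baseline.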

Test [19] in a line: ATG_TAL_CIS: Attagene CIS-FACTORIAL HepG2 Assay for human TAL Basal Promoter (AID 2282966).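 Also: background control endpoint measuring basal TAL promoter reporter mRNA not a specific factor.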 To be noted: HepG2 Attagene cis-factorial TAL promoter reporter; actives raise or lower the signal. An outline of the steps:
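Readout: reporter mRNA, fluorescence by CE. System: HepG2, transient multi-reporter transfection, endogenous TF activity. Exposure: 24 h. Analysis: bidirectional, DMSO-normalized; background control.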

The nature of test [20]: ATG_TGFb_CIS: Attagene CIS-FACTORIAL HepG2 Assay for human Transforming Growth Factor (TGF) (AID 2282967). To be noted: HepG2 Attagene CIS TGFb reporter, mRNA transcription; actives raise or lower the signal. An outline of the steps: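 Transcript-level reporter readout: HepG2 transfectants, 24 h exposure, RNA to cDNA, reporter-specific PCR, fluorescent primer extension, capillary sizing against ROX standards. Gain- or loss-of-signal relative to DMSO.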

Active and inactive are the calls of the source. The calls were made as follows: active = hit-call score of the fitted dose curve at least 0.9, where 1 is the maximum; inactive = score below 0.9.

Paired box protein Pax-6 (Homo sapiens), sequence (P26367 whole entry, looked up): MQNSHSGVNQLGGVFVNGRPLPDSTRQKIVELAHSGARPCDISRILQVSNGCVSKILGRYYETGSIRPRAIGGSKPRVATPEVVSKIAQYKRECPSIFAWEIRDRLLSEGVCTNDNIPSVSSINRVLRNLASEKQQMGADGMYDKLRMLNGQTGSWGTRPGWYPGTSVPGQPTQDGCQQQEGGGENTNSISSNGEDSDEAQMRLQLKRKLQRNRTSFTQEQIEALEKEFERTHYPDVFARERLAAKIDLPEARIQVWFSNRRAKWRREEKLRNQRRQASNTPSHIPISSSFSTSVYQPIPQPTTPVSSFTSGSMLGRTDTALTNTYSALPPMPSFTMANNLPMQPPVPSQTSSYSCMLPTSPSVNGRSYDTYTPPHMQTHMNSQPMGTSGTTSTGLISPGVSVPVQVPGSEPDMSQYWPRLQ
Hepatocyte nuclear factor 3-beta (Homo sapiens), sequence (Q9Y261 whole entry, looked up): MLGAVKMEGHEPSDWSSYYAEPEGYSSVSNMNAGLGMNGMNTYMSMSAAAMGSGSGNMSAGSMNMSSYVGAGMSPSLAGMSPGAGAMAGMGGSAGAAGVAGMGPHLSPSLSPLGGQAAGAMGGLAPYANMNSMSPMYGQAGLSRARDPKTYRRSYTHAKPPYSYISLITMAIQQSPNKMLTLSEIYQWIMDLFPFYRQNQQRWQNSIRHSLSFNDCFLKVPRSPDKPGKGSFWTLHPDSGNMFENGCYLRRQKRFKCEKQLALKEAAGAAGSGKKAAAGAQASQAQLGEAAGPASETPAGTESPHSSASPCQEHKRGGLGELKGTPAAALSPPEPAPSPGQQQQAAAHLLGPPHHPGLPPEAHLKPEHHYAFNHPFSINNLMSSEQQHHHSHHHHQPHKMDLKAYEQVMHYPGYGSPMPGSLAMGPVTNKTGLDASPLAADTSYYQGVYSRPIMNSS
Transcription factor E2F1 (Homo sapiens), sequence (Q01094 whole entry, looked up): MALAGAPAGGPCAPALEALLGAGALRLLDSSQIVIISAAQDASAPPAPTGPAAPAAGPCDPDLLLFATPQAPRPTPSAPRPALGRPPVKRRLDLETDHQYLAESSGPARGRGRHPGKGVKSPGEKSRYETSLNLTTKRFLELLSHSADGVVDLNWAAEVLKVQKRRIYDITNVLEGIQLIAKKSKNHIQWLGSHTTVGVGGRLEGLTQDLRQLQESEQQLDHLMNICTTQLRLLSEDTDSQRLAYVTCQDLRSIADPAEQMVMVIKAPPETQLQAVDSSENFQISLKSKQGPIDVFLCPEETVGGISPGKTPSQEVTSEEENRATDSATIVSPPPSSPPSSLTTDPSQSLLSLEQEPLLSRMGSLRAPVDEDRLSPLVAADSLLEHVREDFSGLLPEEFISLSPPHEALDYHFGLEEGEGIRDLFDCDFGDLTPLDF

As for `ClC1=C(Cl)[C@]2(Cl)[C@@H]3[C@@H](Cl)[C@H](Cl)C[C@@H]3[C@@]1(Cl)C2(Cl)Cl`, the outcome in [1], in test [2], in test [3], in test [4], in [5] and in [6] was inactive. In addition, the call in test [7], in [8], in test [9], in [10], in test [11] and in test [12] was inactive. Also, the outcome in test [13], in [14], in [15], in test [16], in test [17] and in test [18] was inactive. Also, the result in [19] and in [20] was inactive.
`C=CC(=O)OCCO`: the call in [1], in test [3], in test [4], in test [5], in [7] and in test [8] was inactive. The call in [9], in test [10], in test [11], in test [12], in test [14] and in [15] was inactive. Besides, the compound was classed as inactive in [16], in test [18], in test [19] and in [20]. In addition, the AC50 was 123 µM (active) in test [2], 116 µM (active) in test [6], 70.9 µM (active) in test [13] and 172 µM (active) in test [17].
Take `CC(C)(C)C(=O)CCl`: the outcome in test [1], in [3], in test [4], in test [5], in test [6] and in [7] was inactive. Besides, the call in test [8], in [9], in [10], in test [11], in test [12] and in test [14] was inactive. For the same compound, the compound was classed as inactive in test [15], in test [16], in test [17], in test [18], in test [19] and in [20]. Besides, the AC50 in [2] was 55.2 µM (active); in test [13], 77.1 µM (active).
Turning to `CCN(CC)C(=S)S`, the AC50 was 100 µM (active) in [1], 71.9 µM (active) in test [13] and 22.7 µM (active) in [15]. Further, the result in test [2], in [3], in test [4], in test [5], in test [6] and in [7] was inactive. For the same compound, the compound was classed as inactive in test [8], in test [9], in test [10], in test [11], in [12] and in test [14]. Further, the outcome in [16], in [17], in [18], in test [19] and in [20] was inactive.
